Values without a mark were called inactive.

The values below come from the supplement of paper PMC6805474.

Test [1] deals with Schistosoma mansoni schistosomula (NMRI). In words: phenotypic severity score (0-4); higher = more antischistosomal effect, active = 2 or more. The note with it: 10 µM.
Test [2] deals with Schistosoma mansoni schistosomula (Liberian). The test is described as follows: drug effect (1 - score/DMSO control score) (fraction); higher = more antischistosomal effect, active = 0.5 or more; extreme values may be limits of the assay. Conditions: 10 µM. A digest of the protocol:
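Schistosomula of the Liberian strain of Schistosoma mansoni were mechanically transformed from cercariae, pre-incubated for at least 12 h, and placed at 50 per well in flat-bottom 96-well plates with Medium 199 containing 5% FCS. Compounds were tested in duplicate at 10 µM at 37 °C and 5% CO2, alongside wells holding 0.1% DMSO. Parasites were scored visually at 10× after 24, 48 and 72 h on a quarter-point scale running from 3 (normal) to 0 (dead). Drug effect came from the mean test-well score relative to the mean DMSO-well score, with negative values set to zero and plates accepted only when the DMSO wells averaged at least 2.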
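Throughout, for phenotypic severity score (0-4): visual microscopic scoring of shape, motility and density changes versus 0.5% DMSO solvent controls, one point per descriptor, degeneracy or death scored 4, mean of duplicate wells.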

With `Nc1c2c(nc3sc4c(c13)CCCC4)CCCC2`, the phenotypic severity score in test [1] (24 h), in test [1] (48 h) and in test [1] (72 h) was 4 (active) each time. The drug effect in test [2] (24 h) was 0.545 (active); in test [2] (48 h), 0.8 (active); in test [2] (72 h) it was 0.564 (active).

For `CO/N=C(\C(=O)OC)c1ccccc1CO/N=C(\C)c1cccc(C(F)(F)F)c1`, the values for the phenotypic severity score in test [1] (24 h), in test [1] (48 h) and in test [1] (72 h) were 1, 0 and 0, respectively. For the same compound, the drug effect in test [2] (24 h) was 0.05; in test [2] (48 h), 0.027; in test [2] (72 h), 0.152.

For `CO/C=C(/C(=O)OC)c1ccccc1Oc1cc(Oc2ccccc2C#N)ncn1`, the phenotypic severity score in test [1] (24 h), in test [1] (48 h) and in test [1] (72 h) was 0 in each case. Besides, the drug effect is 0.05 in test [2] (24 h), 0.027 in test [2] (48 h) and 0.111 in test [2] (72 h).

On to `CCc1nn(C)c(C(=O)NCc2ccc(Oc3ccc(C)cc3)cc2)c1Cl`, for which the phenotypic severity score in test [1] (24 h) is 1; in test [1] (48 h), 1; in test [1] (72 h), 2 (active). For the same compound, the values for the drug effect in test [2] (24 h), in test [2] (48 h) and in test [2] (72 h) were 0.364, 0.55 (active) and 0.455, respectively.

On to `O=C1O[C@@H](COc2ccon2)CN1c1cc(F)c(C2=CCN(Cc3ccccc3)CC2)c(F)c1`, for which the phenotypic severity score in test [1] (24 h), in test [1] (48 h) and in test [1] (72 h) was 0 each time. In addition, the drug effect is 0.1 in test [2] (24 h), 0.167 in test [2] (48 h) and 0.25 in test [2] (72 h).

Turning to `Cc1cccc(C(=O)Nc2ccnc(N(C)C3CCN(CC(C)C)CC3)c2)c1`, the phenotypic severity score in test [1] (24 h), in test [1] (48 h) and in test [1] (72 h) was 0 in each case. Moreover, the values for the drug effect in test [2] (24 h), in test [2] (48 h) and in test [2] (72 h) were 0.1, 0.243 and 0.212, respectively.

For `CC(C)(C)C(O)C(Oc1ccc(-c2ccccc2)cc1)n1cncn1` (centres undefined), the phenotypic severity score is 1 in test [1] (24 h), 0 in test [1] (48 h) and 0 in test [1] (72 h). Further, the drug effect in test [2] (24 h) was 0.0909; in test [2] (48 h), 0.15; in test [2] (72 h), 0.127.

`CO[C@@H]1CN(c2ccc(C#CC3(O)CN4CCC3CC4)c(Cc3ccccc3)n2)C[C@H]1O` (some centres undefined): the phenotypic severity score in test [1] (24 h), in test [1] (48 h) and in test [1] (72 h) was 0 each time. Moreover, the drug effect in test [2] (24 h) is under 0; in test [2] (48 h), under 0; in test [2] (72 h), 0.111.

`Cc1nn(C)c(C)c1NS(=O)(=O)c1c(Cl)cc(-c2ccnc(N3CCNCC3)c2)cc1Cl`: the phenotypic severity score in test [1] (24 h), in test [1] (48 h) and in test [1] (72 h) was 0 each time. The drug effect was 0.15 in test [2] (24 h), 0.0811 in test [2] (48 h) and 0.152 in test [2] (72 h).

On to `O=C1O[C@@H](CO)CN1c1cc(F)c(C2=CCN(Cc3ccccc3)CC2)c(F)c1`, for which the figures for the phenotypic severity score in test [1] (24 h), in test [1] (48 h) and in test [1] (72 h) were 0, 0 and 2 (active), respectively. In addition, the results for the drug effect in test [2] (24 h), in test [2] (48 h) and in test [2] (72 h) were 0.05, 0.111 and 0.188, respectively.

For the compound `CC1(C)OB(O)c2ccc(C3=NOC(c4cc(Cl)c(F)c(Cl)c4)(C(F)(F)F)C3)cc21` (centres undefined), the figures for the phenotypic severity score in test [1] (24 h), in test [1] (48 h) and in test [1] (72 h) were 2 (active), 0 and 1, respectively. The drug effect in test [2] (24 h), in test [2] (48 h) and in test [2] (72 h) was 1 (active) throughout.

As for `CC1COC(Cn2cncn2)(c2ccc(Oc3ccc(Cl)cc3)cc2Cl)O1` (centres undefined), the phenotypic severity score is 2 (active) in test [1] (24 h), 1 in test [1] (48 h) and 2 (active) in test [1] (72 h). Besides, the drug effect was 0.136 in test [2] (24 h), 0.25 in test [2] (48 h) and 0.0727 in test [2] (72 h).

As to `Cc1nn(Cc2ccccc2)c(Cl)c1C(=O)NC1CCCCCC1`, the figures for the phenotypic severity score in test [1] (24 h), in test [1] (48 h) and in test [1] (72 h) were 2 (active), 0 and 0, respectively. Besides, the drug effect was 0.0455 in test [2] (24 h), 0.05 in test [2] (48 h) and 0.0727 in test [2] (72 h).

Take `Cc1cc(C2=NOC(c3cc(Cl)c(F)c(Cl)c3)(C(F)(F)F)C2)ccc1C(=O)NCc1ccc2c(c1)C(C)(C)OB2O` (centres undefined): the phenotypic severity score in test [1] (24 h), in test [1] (48 h) and in test [1] (72 h) was 0 throughout. Besides, the results for the drug effect in test [2] (24 h), in test [2] (48 h) and in test [2] (72 h) were 0.2, 0.135 and 0.167, respectively.
